From publication PMC5540273 (PLoS ONE, 2017)

Tested on: MAP3K2
Settings: concentration: 1 μM, replicates: in singlicate; n = 1
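Also: KINOMEscan kinase panel screen.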

| SMILES | %Inh [%] |
| --- | --- |
| CCc1nc(-c2cccc(C)c2)c(-c2ccnc(NCc3ccccc3)c2)s1 | 0 |
| O=c1cc(N2CCOCC2)nc2n(Cc3cccc4ccccc34)ccn12 [GSK2333389] | 0 |
| CN1c2ccc(NCc3ccc(F)cc3)cc2-c2c(cnn2C)S1(=O)=O | 0 |
| Cc1ccc(NC(=O)c2ccnc(N3CCN(C)CC3)c2)cc1-c1ccc(C(=O)NCC2CC2)cc1 [GW775604] | 0 |
| Cc1ccc(C(=O)NCC(N)=O)cc1-n1c(C)cc(OCc2ccc(F)cc2F)c(Br)c1=O | 0 |
| COCCNC(=O)c1ccc(-c2cc(C(=O)NC3CC3)cc(F)c2C)cc1 [GW868318] | 33 |
| COc1ccc(Nc2ncc(C#N)c(Nc3ccccc3C(N)=O)n2)cc1N1CCN(C)CC1.Cl [GSK1558669] | 99.2 |
| COc1ccc(S(=O)(=O)NC2CCN(c3cc(C)nc(Nc4cccc(C#N)c4)n3)CC2)cc1.O=C(O)C(F)(F)F [GSK1653539] | 0 |
| COc1ccc(Nc2nccc(N3CCC(NC(=O)Nc4cc(C)ccc4C)C3)n2)cc1 (centres unmarked) [GSK1379741] | 5 |
| CC(C)(C)n1cnc2c(N)ncnc21 [SKF-97359] | 0 |
| COc1cc2ncn(-c3cc(OCc4sccc4Cl)c(C(N)=O)s3)c2cc1OC [GSK448459] | 10 |
| COC(=O)Nc1nc2cc(Oc3ccc(NC(=O)Nc4cc(F)ccc4F)cc3)ccc2[nH]1.Cl [GW701424] | 2 |
| Cc1c2ccc(N(C)c3ccnc(Nc4cccc(S(N)(=O)=O)c4)n3)cc2nn1Cc1ccccc1.Cl.Cl [GW787226] | 31 |
| O=C(NCCNc1ccnc(Nc2ccc(F)cc2)n1)c1cc2ccccc2s1 [GSK1379874] | 0 |
| CCn1cnc2c(N)ncnc21 [GW345098] | 9 |
| O=C1Cc2cc(Nc3nc(NCc4cccc(S(=O)(=O)C(F)(F)F)c4)ncc3C(F)(F)F)ccc2N1 | 12 |
| Cl.Oc1cccc(Nc2ccnc3cc(-c4ccncc4)ccc23)c1 [GW494601] | 76 |

| SMILES | %Inh [%] |
| --- | --- |
| Cn1cc(-c2ccc3c(c2)CCN3C(=O)Cc2ccccc2Cl)c2c(N)ncnc21 [GSK2608885] | 91.1 |
| NS(=O)(=O)CCc1cccc(Nc2nccc(-c3c(-c4cccc(NC(=O)c5c(F)cccc5F)c4)nn4ccccc34)n2)c1 [GSK336735] | 88 |
| O=c1cc(N2CCOCC2)nc2n(Cc3cccc(Cl)c3Cl)c(C3CC3)nn12 [GSK2358994] | 0 |
| COc1ccc(COc2cc(-n3cnc4ccccc43)sc2C(N)=O)cc1 [GSK1024304] | 0 |
| c1ccc(-c2n[nH]cc2-c2ccnc3ccccc23)nc1 [GW271431] | 11 |
| CN(C1=C(c2ccccc2)C(=O)NC1=O)c1ccccc1 [SB-334860] | 2 |
| COc1ccc(CNC(=O)NC2CCN(c3ccnc(Nc4ccc(OC)cc4)n3)C2)cc1 (centres unmarked) [GSK1379727] | 0 |
| COc1cc2c(cc1OC[C@@H](O)CO)ncc1c3ccc(C#N)cc3[nH]c21 | 0 |
| c1ccc(-c2cc(-c3c[nH]nc3-c3ccccn3)ccn2)cc1 [GW576604] | 0 |
| Cc1cccc(-c2nc(-c3ccc(S(C)(=O)=O)cc3)sc2-c2ccncc2)c1 | 10 |
| Cc1cccc(Cn2ccn3c(=O)cc(N4CCOCC4)nc23)c1 [GSK2297542] | 8 |
| Fc1ccc(-c2nn3c(OCC(F)(F)F)cccc3c2-c2ccncc2)cc1 [GW514784] | 0 |
| N#Cc1c(N2CCOCC2)sc(-c2ccn[nH]2)c1-c1ccc(Cl)cc1 | 0 |
| COc1cc2c(cc1OCCN1CCN(C)CC1)ncc1c3ccc(C#N)cc3[nH]c21 | 0 |
| CC(=O)Nc1ccc(COc2ccc(Nc3ccnc4cc(-c5ccccn5)ccc34)cc2)cc1.Cl [GW440148] | 0 |
| [2H]C([2H])(c1cccc(C(F)(F)F)c1C)n1ccn2c(=O)nc(N3CCOCC3)cc12 [GSK2336394] | 5 |
| COc1ccc(Nc2nccc(N3CCC(NC(=O)Nc4cccc(C(C)=O)c4)C3)n2)cc1 (centres unmarked) [GSK1379731] | 4 |

Tested on: MAP3K3
Settings: concentration: 1 μM, replicates: in singlicate; n = 1

| SMILES | %Inh [%] |
| --- | --- |
| CCc1nc(-c2cccc(C)c2)c(-c2ccnc(NCc3ccccc3)c2)s1 | 0 |
| O=c1cc(N2CCOCC2)nc2n(Cc3cccc4ccccc34)ccn12 [GSK2333389] | 0 |
| CN1c2ccc(NCc3ccc(F)cc3)cc2-c2c(cnn2C)S1(=O)=O | 5 |
| Cc1ccc(NC(=O)c2ccnc(N3CCN(C)CC3)c2)cc1-c1ccc(C(=O)NCC2CC2)cc1 [GW775604] | 0 |
| Cc1ccc(C(=O)NCC(N)=O)cc1-n1c(C)cc(OCc2ccc(F)cc2F)c(Br)c1=O | 0 |
| COCCNC(=O)c1ccc(-c2cc(C(=O)NC3CC3)cc(F)c2C)cc1 [GW868318] | 28 |
| COc1ccc(Nc2ncc(C#N)c(Nc3ccccc3C(N)=O)n2)cc1N1CCN(C)CC1.Cl [GSK1558669] | 99.8 |
| COc1ccc(S(=O)(=O)NC2CCN(c3cc(C)nc(Nc4cccc(C#N)c4)n3)CC2)cc1.O=C(O)C(F)(F)F [GSK1653539] | 0 |
| COc1ccc(Nc2nccc(N3CCC(NC(=O)Nc4cc(C)ccc4C)C3)n2)cc1 (centres unmarked) [GSK1379741] | 0 |
| CC(C)(C)n1cnc2c(N)ncnc21 [SKF-97359] | 0 |
| COc1cc2ncn(-c3cc(OCc4sccc4Cl)c(C(N)=O)s3)c2cc1OC [GSK448459] | 0 |
| COC(=O)Nc1nc2cc(Oc3ccc(NC(=O)Nc4cc(F)ccc4F)cc3)ccc2[nH]1.Cl [GW701424] | 0 |
| Cc1c2ccc(N(C)c3ccnc(Nc4cccc(S(N)(=O)=O)c4)n3)cc2nn1Cc1ccccc1.Cl.Cl [GW787226] | 0 |
| O=C(NCCNc1ccnc(Nc2ccc(F)cc2)n1)c1cc2ccccc2s1 [GSK1379874] | 0 |
| CCn1cnc2c(N)ncnc21 [GW345098] | 20 |
| O=C1Cc2cc(Nc3nc(NCc4cccc(S(=O)(=O)C(F)(F)F)c4)ncc3C(F)(F)F)ccc2N1 | 0 |
| Cl.Oc1cccc(Nc2ccnc3cc(-c4ccncc4)ccc23)c1 [GW494601] | 70 |

| SMILES | %Inh [%] |
| --- | --- |
| Cn1cc(-c2ccc3c(c2)CCN3C(=O)Cc2ccccc2Cl)c2c(N)ncnc21 [GSK2608885] | 82 |
| NS(=O)(=O)CCc1cccc(Nc2nccc(-c3c(-c4cccc(NC(=O)c5c(F)cccc5F)c4)nn4ccccc34)n2)c1 [GSK336735] | 79 |
| O=c1cc(N2CCOCC2)nc2n(Cc3cccc(Cl)c3Cl)c(C3CC3)nn12 [GSK2358994] | 0 |
| COc1ccc(COc2cc(-n3cnc4ccccc43)sc2C(N)=O)cc1 [GSK1024304] | 0 |
| c1ccc(-c2n[nH]cc2-c2ccnc3ccccc23)nc1 [GW271431] | 0 |
| CN(C1=C(c2ccccc2)C(=O)NC1=O)c1ccccc1 [SB-334860] | 0 |
| COc1ccc(CNC(=O)NC2CCN(c3ccnc(Nc4ccc(OC)cc4)n3)C2)cc1 (centres unmarked) [GSK1379727] | 0 |
| COc1cc2c(cc1OC[C@@H](O)CO)ncc1c3ccc(C#N)cc3[nH]c21 | 6 |
| c1ccc(-c2cc(-c3c[nH]nc3-c3ccccn3)ccn2)cc1 [GW576604] | 0 |
| Cc1cccc(-c2nc(-c3ccc(S(C)(=O)=O)cc3)sc2-c2ccncc2)c1 | 9 |
| Cc1cccc(Cn2ccn3c(=O)cc(N4CCOCC4)nc23)c1 [GSK2297542] | 0 |
| Fc1ccc(-c2nn3c(OCC(F)(F)F)cccc3c2-c2ccncc2)cc1 [GW514784] | 0 |
| N#Cc1c(N2CCOCC2)sc(-c2ccn[nH]2)c1-c1ccc(Cl)cc1 | 30 |
| COc1cc2c(cc1OCCN1CCN(C)CC1)ncc1c3ccc(C#N)cc3[nH]c21 | 0 |
| CC(=O)Nc1ccc(COc2ccc(Nc3ccnc4cc(-c5ccccn5)ccc34)cc2)cc1.Cl [GW440148] | 0 |
| [2H]C([2H])(c1cccc(C(F)(F)F)c1C)n1ccn2c(=O)nc(N3CCOCC3)cc12 [GSK2336394] | 0 |
| COc1ccc(Nc2nccc(N3CCC(NC(=O)Nc4cccc(C(C)=O)c4)C3)n2)cc1 (centres unmarked) [GSK1379731] | 0 |
